Conditions in all cases: mRNA level, 48 h; actives raise or lower the signal
Read-out in assay [1]: matrix metalloproteinase-10 (MMP10), MMP10 (gene 4319)
As to the kind of experiment: LTEA_HepaRG_MMP10: Life Technologies and Expression Analysis (LTEA) Assay for matrix metalloproteinase-10 (MMP10) using HepaRG (AID 2283517). In short, it runs like this: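 In differentiated HepaRG cultures kept in 0.5% DMSO, test chemicals act for 48 h over an eight-point range with a top dose of 100 uM. Expression is then quantified by TaqMan RT-PCR against ACTB, GAPDH and POLR2A.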

Read-out in assay [2]: MYC, MYC (gene 4609)
Put plainly: LTEA_HepaRG_MYC: Life Technologies and Expression Analysis (LTEA) Assay for MYC using HepaRG (AID 2283518). The essentials:
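qRT-PCR read-out of MYC transcript (Fluidigm TaqMan, housekeeping-normalized) after 48 h chemical exposure of HepaRG cells; eight concentrations, top 100 uM, half-log steps. Bidirectional curve fitting against 0.5% DMSO vehicle baseline.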

Read-out in assay [3]: matrix metalloproteinase-3 (MMP3), MMP3 (gene 4314)
Put plainly: LTEA_HepaRG_MMP3: Life Technologies and Expression Analysis (LTEA) Assay for matrix metalloproteinase-3 (MMP3) using HepaRG (AID 2283519). The essentials:
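Human liver HepaRG cultures received chemicals (top concentration 100 uM, 0.5% DMSO) for 48 h in duplicate. MMP3 mRNA induction or loss was then assessed via TaqMan qRT-PCR with housekeeping-gene normalisation.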

Read-out in assay [4]: Paternally Expressed 10 (PEG10), PEG10 (gene 23089)
Put plainly: LTEA_HepaRG_PEG10: Life Technologies and Expression Analysis (LTEA) Assay for Paternally Expressed 10 (PEG10) using HepaRG (AID 2283520).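 On AC50: differentiated HepaRG human liver cells in serum-free induction medium with 0.5% DMSO; PEG10 transcript by qRT-PCR normalised to ACTB GAPDH and POLR2A.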 In short, it runs like this: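 qRT-PCR read-out: PEG10 mRNA normalised to three housekeeping genes, fitted bidirectionally against 0.5% DMSO vehicle. HepaRG cells received test chemicals for 48 h in serum-free induction medium, 8 points, top 100 uM, half-log steps.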

Read-out in assay [5]: Protein phosphatase 2A (PPP2R4), PTPA (gene 5524)
Put plainly: LTEA_HepaRG_PPP2R4: Life Technologies and Expression Analysis (LTEA) Assay for Protein phosphatase 2A (PPP2R4) using HepaRG (AID 2283522). In short, it runs like this: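 HepaRG, 48 h exposure, 8-pt half-log series from 100 uM, 0.5% DMSO vehicle, duplicates. Readout: PPP2R4 mRNA, Fluidigm qRT-PCR, housekeeping-normalized. Bidirectional curve fit vs DMSO baseline.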

Read-out in assay [6]: Phosphatase and tensin (PTEN), PTEN (gene 5728)
As to the kind of experiment: LTEA_HepaRG_PTEN: Life Technologies and Expression Analysis (LTEA) Assay for Phosphatase and tensin (PTEN) using HepaRG (AID 2283523). The essentials: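 Expression of PTEN is quantified in the human liver line HepaRG following two days of dosing (top concentration 100 uM, half-log dilutions, 0.5% DMSO). Values derive from bidirectional curve fitting relative to DMSO controls.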

Read-out in assay [7]: Pyruvate Dehydrogenase Kinase 4 (PDK4), PDK4 (gene 5166)
Put plainly: LTEA_HepaRG_PDK4: Life Technologies and Expression Analysis (LTEA) Assay for Pyruvate Dehydrogenase Kinase 4 (PDK4) using HepaRG (AID 2283525). The essentials:
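Eight-point, half-log concentration series (max 100 uM, 0.5% DMSO) applied to differentiated HepaRG cells for 48 h in duplicate. Endpoint: PDK4 mRNA induction or repression by qRT-PCR against DMSO baseline.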

Read-out in assay [8]: NAD(P)H dehydrogenase [quinone] 1 (NQO1), NQO1 (gene 1728)
Put plainly: LTEA_HepaRG_NQO1: Life Technologies and Expression Analysis (LTEA) Assay for NAD(P)H dehydrogenase [quinone] 1 (NQO1) using HepaRG (AID 2283526). In short, it runs like this: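 qRT-PCR read-out (Fluidigm TaqMan), normalized to three housekeeping genes, after 48 h chemical exposure of HepaRG cells. Concentrations: eight points, top 100 uM, half-log steps, 0.5% DMSO vehicle. Gain or loss of signal fitted relative to DMSO.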

Read-out in assay [9]: Nuclear factor erythroid 2-related factor 2 (Homo sapiens) (UniProt Q16236)
As to the kind of experiment: LTEA_HepaRG_NFE2L2: Life Technologies and Expression Analysis (LTEA) Assay for Nuclear factor erythroid 2-related factor 2 (NFE2L2) Transcription Factor using HepaRG (AID 2283527). The essentials: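 Human liver HepaRG line treated in duplicate for 48 h with an eight-point series topping at 100 uM. Gene expression of NFE2L2 by qRT-PCR, bidirectionally fitted against the vehicle control.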

Read-out in assay [10]: succinate dehydrogenase complex iron sulfur subunit B (SDHB), SDHB (gene 6390)
As to the kind of experiment: LTEA_HepaRG_SDHB: Life Technologies and Expression Analysis (LTEA) Assay for succinate dehydrogenase complex iron sulfur subunit B (SDHB) using HepaRG (AID 2283528). The essentials: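 SDHB transcript level read by TaqMan qRT-PCR, housekeeping-normalised (ACTB, GAPDH, POLR2A), after 48 h chemical treatment of plated HepaRG cells; eight concentrations top 100 uM, half-log steps, 0.5% DMSO, duplicates; fitted both directions against DMSO.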

Read-out in assay [11]: Signal transducer and activator of transcription 3 (Homo sapiens) (UniProt P40763)
Put plainly: LTEA_HepaRG_STAT3: Life Technologies and Expression Analysis (LTEA) Assay for Signal transducer and activator of transcription (STAT3) using HepaRG (AID 2283529). In short, it runs like this: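 In this transcriptional endpoint, HepaRG cultures receive test chemicals at up to 100 uM for 48 h, tested in duplicate. STAT3 mRNA is normalized to ACTB, GAPDH and POLR2A.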

Read-out in assay [12]: solute carrier (SLCO1B1), SLCO1B1 (gene 10599)
Put plainly: LTEA_HepaRG_SLCO1B1: Life Technologies and Expression Analysis (LTEA) Assay for solute carrier (SLCO1B1) using HepaRG (AID 2283530). In short, it runs like this: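 SLCO1B1 transcript read by qRT-PCR (Fluidigm arrays), normalized to three housekeeping genes, after 48 h chemical exposure of HepaRG cells; bidirectional concentration-response fitting versus 0.5% DMSO baseline. Eight-point half-log series, maximum 100 uM.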

Read-out in assay [13]: sulfotransferase 2A1 (SULT2A1), SULT2A1 (gene 6822)
As to the kind of experiment: LTEA_HepaRG_SULT2A1: Life Technologies and Expression Analysis (LTEA) Assay for sulfotransferase 2A1 (SULT2A1) using HepaRG (AID 2283531). In short, it runs like this: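 HepaRG, 48 h chemical exposure, 8-pt half-log curve from 100 uM in 0.5% DMSO, duplicates. Readout: TaqMan qRT-PCR of SULT2A1 mRNA, housekeeping-normalized. Bidirectional fit vs DMSO baseline.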

Read-out in assay [14]: Transforming Growth Factor (TGFA), TGFA (gene 7039)
As to the kind of experiment: LTEA_HepaRG_TGFA: Life Technologies and Expression Analysis (LTEA) Assay for Transforming Growth Factor (TGFA) using HepaRG (AID 2283532). The essentials: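 Gene expression of TGFA was quantified by qRT-PCR after human HepaRG cells were treated for 48 h with test chemicals (eight concentrations, highest 100 uM, 0.5% DMSO). Activity in either direction was fitted relative to DMSO.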

Read-out in assay [15]: Transforming Growth Factor (TGFB1), TGFB1 (gene 7040)
As to the kind of experiment: LTEA_HepaRG_TGFB1: Life Technologies and Expression Analysis (LTEA) Assay for Transforming Growth Factor (TGFB1) Transporter using HepaRG (AID 2283533). The essentials: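 qRT-PCR readout of TGFB1 transcript in HepaRG lysates, normalized to three housekeeping genes; gain or loss of signal fitted relative to 0.5% DMSO vehicle. Exposure: 48 h, 8-point curve from 100 uM, duplicate wells.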

Read-out in assay [16]: TIMP1, TIMP1 (gene 7076)
As to the kind of experiment: LTEA_HepaRG_TIMP1: Life Technologies and Expression Analysis (LTEA) Assay for TIMP1 using HepaRG (AID 2283534).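 On outcome: TaqMan qRT-PCR signal normalized to ACTB GAPDH and POLR2A housekeeping genes.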 In short, it runs like this:
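HepaRG, 48 h exposure, 8-pt half-log series from 100 uM in 0.5% DMSO, duplicates; TIMP1 transcript by Fluidigm qRT-PCR, housekeeping-normalized; bidirectional curve fit vs DMSO baseline.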

Read-out in assay [17]: Tumor necrosis factor receptor 1 (TNFRSF1A), TNFRSF1A (gene 7132)
As to the kind of experiment: LTEA_HepaRG_TNFRSF1A: Life Technologies and Expression Analysis (LTEA) Assay for Tumor necrosis factor receptor 1 (TNFRSF1A) using HepaRG (AID 2283535). The essentials: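 HepaRG, 48 h plating then 48 h chemical exposure, serum-free induction media; 8-pt CRC from 100 uM, half-log, 0.5% DMSO vehicle, duplicates. Readout: TaqMan qRT-PCR (Fluidigm), housekeeping-gene normalized; bidirectional fit vs DMSO.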

Read-out in assay [18]: solute carrier (SLC22A1), SLC22A1 (gene 6580)
Put plainly: LTEA_HepaRG_SLC22A1: Life Technologies and Expression Analysis (LTEA) Assay for solute carrier (SLC22A1) using HepaRG (AID 2283524).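 On AC50: differentiated human HepaRG liver cells in serum-free induction medium.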 In short, it runs like this:
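Transcript induction or suppression of SLC22A1 in human HepaRG cultures is scored after 48 h chemical treatment, with DMSO (0.5%) as baseline for bidirectional fitting. Concentrations span eight half-log points topping at 100 uM.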

Activity calls are given as the source filed them. How the source made its calls: active means hit-call score of the fitted dose curve at least 0.9, where 1 is the maximum; inactive means score below 0.9.

Sequence of Nuclear factor erythroid 2-related factor 2 (Homo sapiens) (Q16236 whole entry, looked up): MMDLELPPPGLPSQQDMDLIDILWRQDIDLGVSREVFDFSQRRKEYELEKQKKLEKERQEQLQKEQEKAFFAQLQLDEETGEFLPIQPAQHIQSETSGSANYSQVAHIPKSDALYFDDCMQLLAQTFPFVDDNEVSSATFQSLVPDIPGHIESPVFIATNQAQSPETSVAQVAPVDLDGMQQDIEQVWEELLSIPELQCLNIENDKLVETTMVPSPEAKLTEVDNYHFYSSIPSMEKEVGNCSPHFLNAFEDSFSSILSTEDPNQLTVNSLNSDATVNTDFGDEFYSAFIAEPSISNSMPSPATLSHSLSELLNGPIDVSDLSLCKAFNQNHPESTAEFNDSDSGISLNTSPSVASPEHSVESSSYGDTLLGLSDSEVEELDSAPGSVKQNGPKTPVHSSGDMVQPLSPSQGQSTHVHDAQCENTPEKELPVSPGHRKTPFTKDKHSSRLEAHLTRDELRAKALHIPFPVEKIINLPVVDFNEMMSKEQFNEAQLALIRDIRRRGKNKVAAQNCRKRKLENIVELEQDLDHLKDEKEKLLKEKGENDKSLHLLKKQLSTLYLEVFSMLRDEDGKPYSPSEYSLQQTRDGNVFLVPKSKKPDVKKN
Sequence of Signal transducer and activator of transcription 3 (Homo sapiens) (P40763 whole entry, looked up): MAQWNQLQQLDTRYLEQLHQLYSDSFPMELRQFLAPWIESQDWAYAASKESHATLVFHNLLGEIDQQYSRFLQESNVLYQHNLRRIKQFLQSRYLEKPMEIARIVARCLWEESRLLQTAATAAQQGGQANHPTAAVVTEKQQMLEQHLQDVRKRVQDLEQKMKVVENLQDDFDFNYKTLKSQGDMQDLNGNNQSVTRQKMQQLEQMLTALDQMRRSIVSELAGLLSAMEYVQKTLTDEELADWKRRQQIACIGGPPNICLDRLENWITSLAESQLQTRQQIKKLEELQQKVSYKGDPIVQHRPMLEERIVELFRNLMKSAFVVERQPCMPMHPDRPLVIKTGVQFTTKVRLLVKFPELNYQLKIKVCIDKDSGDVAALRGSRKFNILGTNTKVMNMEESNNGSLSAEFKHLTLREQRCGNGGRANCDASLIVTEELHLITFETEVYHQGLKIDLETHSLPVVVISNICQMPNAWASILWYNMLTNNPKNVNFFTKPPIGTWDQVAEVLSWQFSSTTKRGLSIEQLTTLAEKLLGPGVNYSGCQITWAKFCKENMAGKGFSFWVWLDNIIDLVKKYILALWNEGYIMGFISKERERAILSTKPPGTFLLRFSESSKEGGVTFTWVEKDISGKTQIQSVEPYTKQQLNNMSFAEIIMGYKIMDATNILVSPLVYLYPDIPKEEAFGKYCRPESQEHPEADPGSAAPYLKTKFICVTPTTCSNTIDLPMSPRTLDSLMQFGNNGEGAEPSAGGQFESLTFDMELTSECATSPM

Turning to `CNC(=O)Oc1cccc2ccccc12`, the result in assay [1], in assay [2], in assay [3], in assay [4], in [5] and in assay [6] was inactive. Further, the result in assay [7], in assay [8], in assay [9], in assay [10], in assay [11] and in assay [12] was inactive. Further, the molecule was classed as inactive in assay [13], in assay [14], in [15], in assay [16] and in [17].
As for `Nc1c(Cl)c(F)nc(OCC(=O)O)c1Cl`, the call in [1], in [2], in assay [3], in [4], in assay [5] and in assay [6] was inactive. The result in assay [7], in assay [8], in assay [9], in [11], in assay [12] and in [13] was inactive. Moreover, the result in [14], in assay [15], in assay [16] and in assay [17] was inactive.
`Cc1cnc(C2=NC(C)(C(C)C)C(=O)N2)c(C(=O)O)c1` (configuration not stated): the molecule was classed as inactive in [1], in [2], in assay [3], in [4], in [5] and in assay [6]. Also, the outcome in [7], in assay [8], in assay [9], in assay [11], in assay [12] and in [13] was inactive. In addition, the outcome in [14], in [15], in assay [16] and in assay [17] was inactive.
As usually defined, the AC50 is the concentration at which the activity in the assay is half-maximal. On to `O=C(Nc1ccccc1-c1ccc(Cl)cc1)c1cccnc1Cl`, for which the molecule was classed as inactive in [1], in [2], in assay [3], in assay [5], in assay [6] and in [7]. The outcome in assay [8], in [9], in assay [10], in [12], in [13] and in assay [14] was inactive. In addition, the call in [15], in assay [16] and in [17] was inactive. Moreover, the AC50 is 21 µM (active) in assay [4] and 0.539 µM (active) in [11].
Take `Cn1c(-c2ccccc2)cc(-c2ccccc2)[n+]1C`: the AC50 in [2] is 3.12 µM (active); in [3], 88.9 µM (active); in assay [4], 10.7 µM (active); in assay [6], 88.3 µM (active); in assay [18], 34.5 µM (active); in assay [11], 22.5 µM (active). In addition, the concentration at half-maximal activity (AC50) in [12] was 18.6 µM (active); in assay [13], 50 µM (active); in assay [16], 82.9 µM (active); in [17] it was 72.2 µM (active). The result in assay [5], in assay [7], in assay [8], in [9], in assay [14] and in assay [15] was inactive.
Turning to `Cc1ccc(N=CN(C)C=Nc2ccc(C)cc2C)c(C)c1`, the result in assay [1], in [2], in [3], in [4], in assay [5] and in [6] was inactive. For the same molecule, the result in [7], in assay [8], in assay [9], in assay [10], in assay [11] and in assay [12] was inactive. The call in assay [13], in assay [14], in assay [15], in assay [16] and in assay [17] was inactive.
As for `C=C(C)CN(CC)c1c([N+](=O)[O-])cc(C(F)(F)F)cc1[N+](=O)[O-]`, the molecule was classed as inactive in [1], in assay [2], in [3], in assay [4], in [5] and in assay [6]. For the same molecule, the call in assay [18], in assay [7], in [8], in assay [9], in assay [10] and in assay [11] was inactive. The call in assay [12], in [13], in assay [14], in [15], in [16] and in assay [17] was inactive.
